Source: PubChem BioAssay
This is a sample that favours compounds with a hit; in the whole collection about 21% have one here.
Pf growth 96h: P. falciparum growth inhibition at 96 hour, primary screen for plastid delayed-death inhibitors; 320,000 compounds, 6.9% hits; P. falciparum luciferase reporter growth, 96 h; Potency, µM (highest dose often 28.7 µM), usual class: inhibitors
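Two parasite generations (96 h, 37 C, 5% CO2) of compound exposure in infected erythrocytes (0.05% parasitemia, 2% hematocrit). Luciferase-reporter P. falciparum; decreased luminescence indicates inhibited growth, aimed at apicoplast-acting delayed death.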
Pf growth 48h: inhibits P. falciparum growth in the first generation, 48 h; P. falciparum luciferase growth in erythrocytes, 48 h; Potency, µM (doses to about 28.7 µM), usual class: inhibitors; 310,000 compounds, 5.9% hits
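Parasite viability was followed by luminescence of a genomically integrated firefly luciferase. Cultures held 0.1% parasitemia at 2% hematocrit (final), incubated under 5% CO2 at 37 C.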
NS1 function inh: influenza NS1 inhibition; Potency, µM (doses to about 46.1 µM); 270,000 compounds, 0.4% hits; AID 2326; calls by dose curve; further: actives are rising curves; nearly all actives have a fitted effect of over 50% in size
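Recovery from NS1-induced slow growth read by OD600 in budding yeast switched to galactose assay medium (pH 6.0, -URA) at 1:100 dilution. Compound 23 nl per well; the matching strain lacking NS1 serves as control.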
Shiga toxin inh: Shiga toxin inhibition; Vero cells, Shiga toxin protein synthesis inhibition reporter; inhibition, % at 38.7 µM; 290,000 compounds, 9.2% hits; in the data active means inhibition mostly above about 28%, no sharp cut-off; inactive means mostly below about 43%
CHX counter: counter-screen hit for Shiga toxin inhibitors, cycloheximide | AID 2314 | max response, % | 300,000 compounds, 12% hits | cell reporter, cycloheximide protein synthesis inhibition counterscreen; in the data active means max response mostly above about 13%, no sharp cut-off; inactive means mostly below about 14%; further: read at 38.3 µM for the half of the compounds with a filed dose
A number is an active result; - = inactive; ? = inconclusive; . = no result given; [ ] = remark or other dose. Unless noted, the call rests on the fitted dose curve; in most records, active means well fitted inhibition curve with a large enough effect; inconclusive means small, poorly fitted or top-dose-only effect, or another doubt; inactive means no such curve, though single readings can be large or run the other way.

SMILES | Pf growth 96h | Pf growth 48h | NS1 function inh | Shiga toxin inh | CHX counter
Cc1cc(C(=O)CSc2nnnn2-c2ccccc2)c(C)n1-c1ccc2c(c1)OCO2 | 8.3µM | 10µM | ? | 50 | 29
C=CCn1nnnc1SCC(=O)Nc1ccc(OC)cc1 | - | - | - | - | 24
O=C(CN1C2=NCCN2c2ccccc21)c1ccco1 | 13.1µM | . | - | - | -
CC(=O)Nc1cc(C(C)(C)C)c(O)c(C(C)(C)C)c1 | - | . | - | - | -
Cc1ccc(-c2nc3ccccc3nc2NN)cc1 | - | - | - | 53 | 41
CCCCCCNC(=O)c1cn(CC)c2cc(N3CCN(C)CC3)c(F)cc2c1=O | 2.6µM | 4.7µM | - | - | -
C[n+]1ccc(/C=C/c2ccccc2O)c2ccccc21 | ? | 10.4µM | . | - | -
CCCN1CCN(S(=O)(=O)c2ccc3c(c2)CCC(=O)N3)CC1 | - | - | . | . | .
CCOC(=O)C1CCCN(S(=O)(=O)c2c(C)noc2C)C1 (stereo unspecified) | - | - | - | - | -
CCC(=O)Nc1ccc(NC(=O)c2cc3ccccc3o2)cc1 | ? | - | - | 83 | 70
CCCN(CCC)Cc1c(C(=O)N/N=C/c2ccncc2)nnn1-c1nonc1N | - | - | - | - | -
Cc1nc2ccc(S(=O)(=O)N3CCN(S(=O)(=O)c4c(F)cccc4F)CC3)cc2s1 | . | . | . | - | -
COc1ccc(C(C(=O)NCC2CCCO2)N(C(=O)CNC(=O)c2cccs2)c2ccc(C)cc2)cc1OC (stereo unspecified) | - | 10µM | - | - | -
COC(=O)CN1C(=O)S/C(=C/c2cc(C)n(C)c2C)C1=O | ? | - | - | 35.4 | 28.3
COCc1cc(C)n(CC(=O)OC)c(=O)c1C#N | - | - | - | - | -
Clc1ccc(-n2ncc3c(N4CCCCCC4)ncnc32)cc1 | - | - | - | - | 21
CCc1cc2c(=O)n(Cc3ccco3)c(SCC(=O)NCC3CCCO3)nc2s1 (stereo unspecified) | - | ? | - | - | -
O=C(O)c1ccc(N/N=C/c2cccc3cccnc23)cc1 | - | - | - | 83.1 | 48.6
Nc1c(C(=O)Nc2ccc(Cl)cc2)sc2nc(N3CCOCC3)c3c(c12)CCCC3 | ? | - | - | - | -
O=C1NC(=Nc2ccc(O)cc2)S/C1=C/c1ccco1 | ? | - | . | - | 17
CC(=O)Nc1nc2ccc(NC(=O)c3ccco3)cc2s1 | - | . | - | 55 | 45
O=C(N/N=C/c1ccccn1)c1ccc(Cl)c(Cl)c1 | ? | 14.7µM | - | 68.9 | 43.9
CCOC(=O)CC1C(=O)NCCN1C(=O)c1cccc(OC)c1 (stereo unspecified) | - | -[0.00184 µM] | - | - | -
CC(=O)c1sc(-c2ccccc2Cl)nc1C | - | - | - | - | -
O=C(NCc1ccccn1)Nc1ccc(Cl)cc1Cl | ? | - | - | 66 | 37
SMILES | Pf growth 96h | Pf growth 48h | NS1 function inh | Shiga toxin inh | CHX counter
CCCCN(C)C(=O)C1CCN(CCCc2ccccc2)CC1 | . | 2.3µM | - | - | -
O=[N+]([O-])c1ccc2nccn2c1 | - | - | - | - | -
Cn1nccc1C(=O)NC(=S)Nc1sc2c(c1C#N)CCCCC2 | - | - | - | - | -
CC(=O)c1ccc(NC(=O)/C(Cl)=C/c2ccccc2)cc1 | - | - | - | 147 | 41
N#Cc1nc(-c2ccco2)oc1NCc1ccccc1Cl | - | - | - | - | 12.4
Nc1nc2ccc(C(=O)N3CCCCC3)cc2s1 | 4.1µM | - | - | - | -
CCc1c(C)sc(NC(=O)c2cccs2)c1C#N | - | - | - | 77 | 53
CNC(=O)c1ccc(-c2cc(C(F)(F)F)nn2C)s1 | - | - | - | 63 | 38
CN(CC(=O)Nc1cccc(F)c1)C(=O)c1ccccc1CCc1ccccc1 | ? | 6.57µM | . | . | .
COc1ccc(CCNc2oc(-c3ccc(OC)c(OC)c3)nc2C#N)cc1 | ? | ? | - | - | -
Clc1ccc(OCc2nnc(SCc3nnc(-c4ccccc4)o3)o2)c(Cl)c1 | . | - | - | 56 | 39
Cc1sc2ncnc(N3CCC(C(=O)Nc4ccc(Cl)cc4Cl)CC3)c2c1C | ? | 10µM | . | . | .
OC1CCC(NC(=S)Nc2ccc(SC(F)F)cc2)CC1 (stereo unspecified) | - | - | . | 75 | 36
COc1ccc(-c2noc(CCC(=O)NCCc3ccccc3)n2)cc1OC | ? | ? | - | - | -
Cc1cc(C)nc(SCc2cn3cc(Cl)ccc3n2)n1 | - | - | - | - | -
Cc1ccccc1N1CC(O)(c2ccccc2)[N+]2=C1SCC2 (stereo unspecified) | - | - | - | - | -
COc1cc2c(cc1OC)CN(C(=O)CN1CCN(S(=O)(=O)c3ccccc3)CC1)CC2 | 13µM | ? | - | - | -
Cn1c(=O)c(C(=O)Nc2ccccn2)c(O)c2ccccc21 | 10µM | - | - | 44 | 33
N#Cc1sc2nc(-c3cccs3)cc(-c3ccc(Cl)cc3)c2c1N | ? | ? | - | - | -
